# Experimental data published in PubChem BioAssay (Tox21).
# Results filed as inconclusive are left out. Activity calls are given as the source filed them. The call rests on the fitted dose curve; in most records, active means well fitted cell-killing curve with a large enough effect in the repeat runs; inconclusive means weak or mixed curves; inactive means no such curve, though single readings can be large or run the other way.
# Experiment: qHTS assay to identify small molecule antagonists of the androgen receptor (AR) signaling pathway - cell viability counter screen (AID 743033; further: nearly all actives have a fitted effect of over 45% in size)
# Details: AR-bla HEK293 viability, CellTiter-Glo luminescence, 16 h; series mostly up to 58.5 µM; activity change, negative = cytotoxicity: at the top concentration
# Text: National Center for Advancing Translational Sciences [NCATS]
# NIH Chemical Genomics Center [NCGC]
# U.S. Environmental Protection Agency [EPA]
# National Institutes of Environmental Health Sciences [NIEHS]
# National Toxicology Program [NTP]
# U.S. Food and Drug Administration [FDA]
# Androgen receptor (AR), a nuclear hormone receptor, plays a critical role in AR-dependent prostate cancer and other androgen related diseases. Endocrine disrupting chemicals (EDCs) and their interactions with steroid hormone receptors like AR may cause disruption of normal endocrine function as well as interfere with metabolic homeostasis, reproduction, developmental and behavioral functions. To identify the compounds that inhibit AR signaling, GeneBLAzer AR-UAS-bla-GripTite cell line (Invitrogen, Carlsbad, CA, USA) containing a beta-lactamase reporter gene under control of an Upstream Activator Sequence (UAS) stably integrated into HEK293 cells was used to screen the Tox21 10K compound library. The cytotoxicity of the Tox21 compound library against the AR-bla cell line was tested in parallel by measuring the cell viability using CellTiter-Glo assay in the same wells.
# Tox21 Assay Protocol Summary:
# AR-bla cells were dispensed at 2,000 cells/5 uL of assay medium per well into black wall/clear-bottom 1536-well plates using a Multidrop Combi (ThermoFisher Scientific, Waltham, MA) dispenser. After the assay plates were incubated at a 37C and 5% CO2 for 4 hr, 23 nL of compounds dissolved in DMSO, positive controls or DMSO only was transferred to the assay plate by a Pintool station (Kalypsys, San Diego, CA), followed by addition of 1 uL of agonist (R1881) in culture medium using a Bioraptr Flying Reagent Dispenser (FRD) workstation (Beckman Coulter, Indianapolis, IN, USA). The plates were incubated at a 37C and 5% CO2 for 16 h. After 1 uL of LiveBLAzerTM B/G FRET substrate was added using a Bioraptr FRD, the plates were incubated at room temperature for 2 h and fluorescence intensity was measured by an Envision plate reader (PerkinElmer, Shelton, CT). For cell viability readout that measures cytotoxicity, 4 ul/well of CellTiter-Glo reagent was added into the assay plates using a Bioraptr FRD. After 30 min incubation at room temperature, the luminescence intensity in the plates was measured using a ViewLux (PerkinElmer) plate reader.
# On the % scale 0 is the no-effect control and ±100 the full control effect.
Structure (SMILES),"activity change, negative = cytotoxicity",Potency
CC(S)C(=O)NCC(=O)O (stereo not given),10.8% (inactive),–
CC(C)OC(=O)CCCCC(=O)OC(C)C,5.88% (inactive),–
CC(C)CCCC(C)(C)O,1.18% (inactive),–
O=C(NCC(O)CO)c1c(I)c(C(=O)NCC(O)CO)c(I)c(N(CCO)C(=O)CO)c1I (stereo not given),11.6% [at 27 µM] (inactive),–
CCN1CCc2nc(N)oc2CC1,1.54% (inactive),–
OCCC(F)(F)C(F)(F)C(F)(F)C(F)(F)C(F)(F)C(F)(F)C(F)(F)C(F)(F)F,5.88% (inactive),–
Brc1ccc(-c2ccccc2)cc1,-0.15% (inactive),–
CC/C=C\CC1=C(C)CCC1=O,3.42% (inactive),–
Cc1ccccc1OCC(O)CO (stereo not given),-5.6% (inactive),–
NNc1nnc(NN)c2ccccc12,-0.933% (inactive),–
CC(C)=O,–,inactive
O=C1c2ccccc2C(=O)C1c1ccccc1,-13.7% [at 27 µM] (inactive),–
c1ccc2c(c1)ccc1c3ccccc3ccc21,4.61% (inactive),–
O=C(O)C(=O)Cc1ccccc1,10.9% (inactive),–
O=C(NCCc1c[nH]c2ccccc12)c1cccnc1,0.173% (inactive),–
O=P(O)(O)OP(=O)(O)O,–,inactive
O=C(O)Cc1ccc(Cl)cc1Cl,0.345% (inactive),–
C=C(C)C(=O)OCc1ccccc1,0.651% (inactive),–
CCCCCCN,1.99% (inactive),–
N[C@@H](CCC(=O)N[C@@H](CS)C(=O)NCC(=O)O)C(=O)O,-7.41% (inactive),–

Structure (SMILES),"activity change, negative = cytotoxicity",Potency
O=S(O)(O)=S,3.7% [at 7.04 µM] (inactive),–
FC(F)(F)c1ccccc1-n1ccnc1,6.19% (inactive),–
CC(C)CCCCOC(=O)c1ccccc1C(=O)OCCCCC(C)C,-6.17% (inactive),–
NC(CO)C(=O)NNCc1ccc(O)c(O)c1O (stereo not given),0.211% (inactive),–
CC(C)(C)OC(=O)c1ccc(O)cc1,-12.1% (inactive),–
C[C@@H](O)[C@H]1C(=O)N2C(C(=O)O)=C(SCCN=CN)C[C@H]12,12.7% [at 27 µM] (inactive),–
CC(=O)/C=C/C1C(C)=CCC(C)C1(C)C (stereo not given),3.38% (inactive),–
CNC(=O)[C@H]1O[C@@H](n2cnc3c(NCc4cc(Cl)ccc4OCc4cc(C)no4)ncnc32)[C@H](O)[C@@H]1N,7.28% (inactive),–
CC(=O)N[C@@H](CCC(=O)O)C(=O)O,-7.3% (inactive),–
COCCOCCOCCOCCOCCO,7.2% (inactive),–
Cc1nc2n(c(=O)c1CCN1CCC(c3noc4cc(F)ccc34)CC1)CCC[C@H]2O,-1.3% (inactive),–
N[C@@H](COP(=O)(O)O)C(=O)O,1.47% (inactive),–
CCCC/C=C\CCCCCCCCCC=O,0.897% (inactive),–
COP(=O)(OC)OC(c1ccc(Cl)cc1)P(=O)(OC)OC (stereo not given),3.98% (inactive),–
CCCCCCCC/C=C\CCCCCCCC(=O)OCCCC,-0.127% [at 27 µM] (inactive),–
ClCCCl,-0.426% (inactive),–
CC[C@H](C)C(=O)O[C@H]1C[C@H](O)C=C2C=C[C@H](C)[C@H](CC[C@@H](O)C[C@@H](O)CC(=O)O)[C@H]21,–,inactive
O=C(CS(=O)Cc1ccco1)NC/C=C\COc1cc(CN2CCCCC2)ccn1 (stereo not given),2.24% (inactive),–
CCCCCCCCC1CCC(=O)O1 (stereo not given),4.16% (inactive),–
O=C(O)c1cc(Cl)cc([N+](=O)[O-])c1Cl,2.45% (inactive),–
